Compound activity from PubChem.
Compounds with a hit are over-represented: about 3.5% of the library has one in this group of screens.
Tau ThT inhib: inhibitors of human tau fibril formation, thioflavin T binding. P10636. 270,000 compounds, 2.1% hits. Potency, µM (titrated, usually from 57.4 µM), without a hit: at the top dose activity, negative = inhibition, actives largely listed as inhibitors. recombinant tau K18 P301L, heparin-induced fibrillization, ThT fluorescence; also: nearly all actives have a fitted effect of over 55% in size
Target sequence (P10636 561-689 P618L limits assumed): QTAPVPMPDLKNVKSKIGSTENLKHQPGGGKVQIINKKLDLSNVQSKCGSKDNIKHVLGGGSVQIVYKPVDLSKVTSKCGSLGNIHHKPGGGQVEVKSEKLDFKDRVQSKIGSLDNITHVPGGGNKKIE
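In this qHTS, human K18 P301L tau is incubated with compound and heparin for 6 hr at 37 C, and Thioflavin T fluorescence then reports fibril load.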
Tau FP inhib: blocks human tau fibril formation measured by polarization; P10636; K18 P301L tau heparin fibrillization, Alexa594 FP, 6 h; Potency, µM (highest dose often 57.7 µM), inactives show at the highest dose activity, negative = inhibition, usual class: inhibitors; 280,000 compounds, 0.39% hits; AID 1468; also: nearly all actives have a fitted effect of over 55% in size
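Recombinant K18 P301L […], labeled with Alexa 594 at 0.24 uM over 15 uM unlabeled; heparin inducer 20 uM final; 37 C, 6 hr; FP endpoint.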
TRb SRC2 PPI: inhibitors of human thyroid hormone receptor beta-SRC2 interaction; P10828; Potency, µM (doses to about 106 µM), for inactives: top-dose activity change, negative = inhibition, hits mostly inhibitors; TRbeta-SRC2 peptide binding, fluorescence polarization; receptor liganded with 1 µM T3; 280,000 compounds, 0.065% hits;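 also: plate controls were bound peptide for no effect and peptide without receptor for full effect; nearly all actives have a fitted effect of over 50% in size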
Target sequence (P10828 whole entry, looked up): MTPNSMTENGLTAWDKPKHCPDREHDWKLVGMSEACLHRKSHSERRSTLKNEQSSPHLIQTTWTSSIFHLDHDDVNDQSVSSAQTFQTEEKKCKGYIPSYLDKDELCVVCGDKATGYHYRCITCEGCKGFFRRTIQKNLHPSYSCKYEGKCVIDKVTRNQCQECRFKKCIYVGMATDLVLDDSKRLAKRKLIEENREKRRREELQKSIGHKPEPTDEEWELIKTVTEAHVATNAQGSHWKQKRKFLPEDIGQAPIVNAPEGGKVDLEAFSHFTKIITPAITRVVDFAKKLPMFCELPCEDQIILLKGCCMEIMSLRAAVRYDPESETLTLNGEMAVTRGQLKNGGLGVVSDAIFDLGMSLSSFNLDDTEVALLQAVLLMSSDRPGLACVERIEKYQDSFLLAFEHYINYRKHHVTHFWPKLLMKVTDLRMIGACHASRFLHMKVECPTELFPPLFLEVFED
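Read-out is fluorescence polarization (555 nm excitation, 632 nm emission) of a Texas Red SRC2 coactivator peptide; loss of signal reflects blocked binding to human TRb ligand-binding domain in the presence of 1 uM T3.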
JMJD2E inh: inhibitors of human JMJD2E histone demethylase; JMJD2E catalytic domain, FDH-coupled NADH fluorescence (FDH is formaldehyde dehydrogenase); Potency, µM (series often up to 57.1 µM), for the others: at the highest dose activity change, negative = inhibition, hits mostly inhibitors; 230,000 compounds, 1.6% hits; AID 2147; active = well fitted inhibition curve with a large enough effect, not every such curve was filed as active; inconclusive = small, poorly fitted or top-dose-only effect, or another doubt; inactive = no such curve, though single readings can be large or run the other way;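 also: 0% = wells with enzyme and -100% = buffer wells without enzyme; nearly all actives have a fitted effect of over 50% in size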
TexasRed fluor: counter-screen for TRb-SRC2 inhibitors: fluorescence interference; 280,000 compounds, 0.29% hits; TRb/SRC2 Texas Red total fluorescence interference; Potency, µM (titrated, usually from 106 µM), for inactives: at the top dose fluorescence change, negative = quenching; AID 1479; active = well fitted curve in either direction with a large enough effect; inconclusive = small, poorly fitted or top-dose-only effect
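Flags fluorescent or light-absorbing compounds by total fluorescence, S + 2P, at 555 nm excitation and 632 nm emission. Mixture: 20 nM Texas Red SRC2 peptide, 0.6 uM human TRb LBD, 1 uM T3, 5% DMSO; compound exposure 5 h at ambient temperature.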
Tau fluor counter: counter-screen for tau fibril formation inhibitors; Potency, µM (top dose mostly 57.7 µM), without a hit: at the top dose activity change, negative = decrease; 280,000 compounds, 0.93% hits; tau K18 P301L (four-repeat tau fragment) Alexa594 fluorescence, heparin fibrillization; also: nearly all actives have a fitted effect of over 55% in size
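Human K18 P301L tau (15 uM unlabeled plus 0.24 uM Alexa 594-labeled, final) in 100 mM sodium acetate pH 7 was mixed with compound and 20 uM heparin and incubated 6 hr at 37 C.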
* marks the source's active call; other numbers are inactive results; ? = inconclusive; nt = no result shown; ! = not active in a repeat; [ ] = remark or other dose. Unless noted, calls follow the shape of the dose curve; as a rule, active = well fitted curve in the direction sought with a large enough effect; inconclusive = small, poorly fitted or top-dose-only effect, or another doubt; inactive = no such curve, though single readings can be large; an effect the other way counts as inactive or inconclusive. Unless noted, % is scaled to controls: 0 for no effect and ±100 for the full control effect; potency is read from the fitted curve at half-maximal effect.

SMILES | Tau ThT inhib | Tau FP inhib | TRb SRC2 PPI | JMJD2E inh | TexasRed fluor | Tau fluor counter
O=C(N/N=C/c1c(O)n(Cc2ccccc2)c(=O)c2ccccc12)c1cccnc1 | ? | 4% | -2% | ? | -17% | ?
Fc1ccc(-c2cnn3c(-c4ccncc4)ccnc23)cc1 | 3.2µM* | 3% | -3% | -4% | -4% | -2%
Cc1ccc(CNC(=O)CCN2C(=O)C(C)Oc3ccc(C)cc32)cc1 (stereo unspecified) | -14% | 5% | -17%[53 µM] | nt | 35µM*[quencher] | -18%
O=C(CCSCc1ccccc1Cl)NCc1ccco1 | -6% | -2% | 5% | 3% | 1% | -10%
C#CCOC(=O)CCC(=O)Nc1cc(OC)nc(OC)n1 | -8% | -7% | -10% | 5% | -2% | -9%
COc1cc(NS(=O)(=O)c2ccc(NC(=S)NC(=O)c3sc4ccccc4c3Cl)cc2)ncn1 | ? | 1% | 10% | 1% | 8% | -9%
COc1ccc(OC)c(NC(=O)CSC2=Nc3ccccc3C3=NC(CCC(=O)NC4CCCCC4)C(=O)N23)c1 (stereo unspecified) | -1% | -1% | 3% | nt | -1% | 2%
CC[n+]1c(C=C2C=C(C)OC(C)=C2)sc2ccccc21 | 25µM* | 1% | -7% | -7% | -4% | 2%
Cc1ccc(S(=O)(=O)N(CC(=O)N/N=C/c2cccc3c2OCCO3)c2ccccc2F)cc1 | -6% | -3% | -2% | ? | 0% | ?
C/C(=N\NC(=O)Cn1ccc(C(F)(F)F)n1)c1ccco1 | 1% | 2% | 0% | -3% | -2% | 4%
COc1ccc(C2=CSC(/N=C/c3ccc(F)cc3)=NN2)cc1 | 14µM* | -4% | -9% | -4% | -3% | ?
O=S(=O)(Nc1ccc(O)c(Sc2nc3ccccc3s2)c1)c1ccc(F)cc1 | -15% | 8% | -5% | 3% | 0% | ?
NC(=O)c1ccc(NC(=O)COC(=O)c2c3c(nc4ccccc24)/C(=C\c2cccs2)CCC3)cc1 | -10% | 4.5µM* | 3% | ? | 2% | ?
N#CC1=C2SCN(Cc3ccccc3)CN2C(=O)CC1c1cccs1 (stereo unspecified) | 28µM* | ? | 5% | ? | -4% | -28%
Cc1ccc(-c2cc(C(F)(F)F)n3nc(C(=O)Nc4ccc(C#N)cc4)cc3n2)cc1 | -9% | -3% | 12% | nt | -7% | -10%
O=C(CNc1cccc2ccccc12)N/N=C/C(Br)=C/c1ccccc1 | ? | 1% | -3% | 6% | 2% | 14µM*[quencher]
COc1cc(Nc2nc3ccc(Cl)cc3nc2-n2nc(C)cc2C)cc(OC)c1 | 5% | -18% | -6% | nt | -3% | -27%
COc1cc(NC(=O)c2cccs2)c(OC)cc1NC(=O)CCC(=O)Nc1ccc2ncccc2c1 | ? | -7% | 9% | ? | -1% | ?
c1ccc(Nc2ncnc3c2oc2ccccc23)cc1 | -10% | 2% | 5% | ? | 2% | -7%
COCCCNS(=O)(=O)c1ccc2c(c1)OCCO2 | 1% | -6% | -6% | 4% | -1% | 0%
Cc1c(Cl)cccc1NC(=O)Nc1ccc2snnc2c1 | ? | 18µM* | 5% | nt | -1% | 10µM*[quencher]
O=C(CCCSc1ccccc1)Nc1nc(-c2ccco2)c(-c2ccco2)s1 | ? | 1% | 9% | ? | -2% | ?
CC1CCN(S(=O)(=O)c2ccc(NC(=S)NC(=O)c3ccc(Cl)cc3)cc2)CC1 | 7% | ? | 5% | 9% | -5% | 2%
CCOC(=O)C1CCN(c2nc3c(S(=O)(=O)c4ccccc4)nnn3c3ccc(Cl)cc23)CC1 | -2% | -4% | -1% | nt | 6% | -20%
CCOC(=O)c1cccc(NS(=O)(=O)c2ccc3[nH]c4c(c3c2)CCCC4)c1 | -1% | -2% | -1% | nt | ? | 10µM*[quencher]
SMILES | Tau ThT inhib | Tau FP inhib | TRb SRC2 PPI | JMJD2E inh | TexasRed fluor | Tau fluor counter
Cc1cccc(NC(=O)c2nc[nH]c2C(=O)N[C@@H](CC(C)C)C(=O)OC(C)(C)C)c1 | 8% | 13µM* | -9% | ? | -1% | ?
COC(=O)c1ccc(NC(=O)C(=O)NCCc2csc(-c3ccc(F)cc3)n2)cc1 | 3% | 0% | -10% | nt | 0.0004µM*[quencher] | 4%
O=C(Nc1ccccc1)Nc1cc(OCC(F)(F)F)cc(OCC(F)(F)F)c1 | -15% | 11µM* | 4% | -5% | -3% | ?
COc1ccc(Nc2cc(C(=O)NCCCN3CCOCC3)c3ccccc3n2)c(OC)c1 | ? | 9% | -2% | 6% | 3% | -25%
CCCCCC(=O)Nc1nc(C)c(-c2csc(Nc3cc(Cl)ccc3OC)n2)s1 | ? | 2% | 5% | -23% | 2% | ?
COc1ccc(CCNCC(O)Cn2c3ccccc3c3ccccc32)cc1OC (stereo unspecified) | -12% | -4% | 2% | -8% | -3% | -29%
O=C1OCC2=C1C(c1ccc(F)cc1)Sc1ccccc1N2 (stereo unspecified) | 10% | -10% | -19% | -3% | 1% | ?
O=C(N/N=C/c1cc(Br)ccc1O)c1cccc(N2CCCC2=O)c1 | -13% | -4% | 2% | 28µM* | -7% | -26%
N#Cc1nc(-c2ccco2)oc1N1CCN(c2cccc(Cl)c2)CC1 | -5% | 0% | -9% | ? | 1% | -29%
Cc1cc(C)cc(Nc2cc(C(=O)NCCCN(Cc3ccccc3)C(C)C)c3ccccc3n2)c1 | -16% | ? | -8% | nt | -3% | 2.8µM*[quencher]
CCOc1ccc(N=C(NN)c2ccc3ccccc3n2)cc1 | 10µM* | -11% | -4% | ? | -3% | ?
O=C1/C(=C/c2ccccc2)Nc2ccccc21 | 13µM* | 9% | -3% | -10% | -10% | -27%
CC(C)c1ccc(NC(=O)NC2CCN(CC(=O)Nc3cccc4ccccc34)CC2)cc1 | ? | 8% | 4% | -8% | -1% | ?
Cc1ccc(S(=O)(=O)NNC(=O)c2ccncc2)cc1 | -5% | 3% | 1% | 5% | -12% | 0%
Cc1ccc(/C=N/c2sc3c(c2C#N)CCCCC3)o1 | ? | 0% | 8% | 2% | 3% | -16%
COc1ccc(-n2nc(C(=O)c3cccs3)cc(-c3nc4ccccc4[nH]3)c2=N)cc1 | 4µM* | -3% | -5% | 16% | -2% | ?
CSCC[C@H](NC(=O)CCNC(C)=O)c1nc2ccccc2[nH]1 | -2% | 9% | 0% | 4% | 2% | 0%
CCc1cc(=O)oc2cc(OCC=C(C)C)ccc12 | ? | -12% | 1% | ? | -2% | -16%
CN1CCc2c(sc3c2C(=O)NC(c2ccc(-c4ccc(Cl)cc4)o2)N3)C1 (stereo unspecified) | 3.2µM* | ? | 1% | ? | 9% | ?
CC(C)CC(=O)n1sc(NC(=O)c2ccccc2)nc1=O | 22µM* | ? | -10% | -2% | 0% | -20%
